The source made the active and inactive calls. How the source made its calls: active means hit-call score of the fitted dose curve at least 0.9, where 1 is the maximum; inactive means score below 0.9.
Molecular target: Signal transducer and activator of transcription 3 (Homo sapiens) (UniProt P40763)
Test: ATG_STAT3_CIS: Attagene CIS-FACTORIAL HepG2 Assay for human Signal Transducer and Activator of Transcription 3 (STAT3) (AID 2282963)
Details: HepG2, Attagene cis-factorial STAT3 reporter transcription; actives raise or lower the signal
Protocol: ATG_CIS is a cell-based, multiplexed-readout assay that uses HepG2, a human liver cell line, with measurements taken at 24 hours after chemical dosing in a 24-well plate.ATG_STAT3_CIS is one of 52 assay component(s) measured or calculated from the ATG_CIS assay. It is designed to make measurements of mRNA induction, a form of inducible reporter, as detected with fluorescence intensity signals by Reverse transcription polymerase chain reaction (RT-PCR) and Capillary electrophoresis technology.Data from the assay component ATG_STAT3_CIS was analyzed into 1 assay endpoint. This assay endpoint, ATG_STAT3_CIS, was analyzed with bidirectional fitting relative to DMSO as the negative control and baseline of activity. Using a type of inducible reporter, measures of mRNA for gain or loss-of-signal activity can be used to understand the reporter gene at the transcription factor-level as they relate to the gene STAT3. Furthermore, this assay endpoint can be referred to as a primary readout, because this assay has produced multiple assay endpoints where this one serves a reporter gene function. To generalize the intended target to other relatable targets, this assay endpoint is annotated to the dna binding intended target family, where the subfamily is stat protein.
Human liver HepG2 cells are transiently transfected with multiple reporter transcription units (MRTUs) in 6-well plates using FuGene 6 reagent (Roche; 3 ml FuGene/1 mg DNA). The MRTU constructs are regulated by a cis-regulating element (promoter). […] A major difference between the CIS and TRANS system is that in CIS activities of endogenous TFs are measured, whereas the TRANS assay evaluates changes in activities of exogenous, chimeric NR-Gal4 proteins. […] At the end of 24 hour incubation, total RNA was isolated using TriZol reagent (Invitrogen). The isolated RNA is then reverse-transcribed using oligo(dT) primer and Mo-MLV reverse transcriptase (Invitrogen) with DNAse I (Ambion) treatment for 30 min. The one-tenth of the produced cDNA was amplified by PCR using Taq DNA polymerase (Invitrogen) and two reporter sequence-specific primers. The PCR products were fluorescently labeled by primer extension with 6-arboxyfluorescein (6-FAM) 5'-labeled reporter sequence-specific primer (2 min at 95 C, 20 s at 68 C and 10 min at 72 C) and these products were digested with 5U of HpaI (New England Biolabs) for 2h at 37 C. The fragments were purified using Qiaquick PCR columns (Qiagen), analyzed on an ABI 3130xL genetic analyzer (Applied Biosystems) with peak positions identified by using a set of X-rhodamine (ROX)-labeled MapMarker1000 molecular weight standards (BioVentures). The raw capillary electrophoresis data was processed using Attagraph software (Attagene).

Chain of Signal transducer and activator of transcription 3 (Homo sapiens) (P40763 whole entry, looked up): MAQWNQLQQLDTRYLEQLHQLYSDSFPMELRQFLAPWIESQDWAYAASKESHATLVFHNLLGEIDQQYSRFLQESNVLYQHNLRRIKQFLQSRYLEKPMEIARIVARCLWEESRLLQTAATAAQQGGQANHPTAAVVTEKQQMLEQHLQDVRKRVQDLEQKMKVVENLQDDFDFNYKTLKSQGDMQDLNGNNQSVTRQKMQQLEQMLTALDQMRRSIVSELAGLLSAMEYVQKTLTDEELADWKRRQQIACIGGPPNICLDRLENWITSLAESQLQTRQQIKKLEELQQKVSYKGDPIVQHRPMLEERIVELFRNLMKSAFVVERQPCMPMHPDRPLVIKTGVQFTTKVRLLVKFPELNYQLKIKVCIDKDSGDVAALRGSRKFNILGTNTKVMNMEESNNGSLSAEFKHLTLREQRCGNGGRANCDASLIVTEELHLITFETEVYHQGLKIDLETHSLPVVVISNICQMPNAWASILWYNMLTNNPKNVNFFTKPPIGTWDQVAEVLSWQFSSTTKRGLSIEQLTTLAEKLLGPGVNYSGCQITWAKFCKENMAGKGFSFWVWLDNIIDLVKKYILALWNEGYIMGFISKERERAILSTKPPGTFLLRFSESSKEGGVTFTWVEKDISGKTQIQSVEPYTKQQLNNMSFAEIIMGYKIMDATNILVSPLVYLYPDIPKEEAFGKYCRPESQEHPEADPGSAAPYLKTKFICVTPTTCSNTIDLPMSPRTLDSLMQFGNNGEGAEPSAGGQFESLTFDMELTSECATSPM

outcome, inactive:
Nc1ccc(F)c([N+](=O)[O-])c1
CC(C)(C)NC(N)=O
CCn1c2ccccc2c2cc(N)ccc21
CCCCCC=CCC(=O)OC
COC(C)CCO (stereo not given)
C[C@H]1C[C@@H]2[C@H]([C@@H](O)C[C@@]3(C)[C@H]2CC[C@]3(O)C(=O)CO)[C@@]2(C)C=CC(=O)C=C12
CC(C)(CO)[N+](=O)[O-]
O=C(Cl)c1cccc(C(=O)Cl)c1
C=C(C)C(=O)NCCCN(C)C
OCCOCCOCCOCCO
COc1cc(C)cc(O)c1
Nc1ccc(S(N)(=O)=O)cc1
O=Cc1ccc(F)cc1
OCc1cccnc1
Cc1ccc(C(=O)O)o1
CCN(CC)c1ccc2c(-c3ccccc3C(=O)O)c3ccc(=[N+](CC)CC)cc-3oc2c1
CC(=O)Nc1ccc(CC(=O)O)cc1
O=C(O)CN(CCN(CC(=O)O)CC(=O)O)CCN(CC(=O)O)CC(=O)O
CC(C)Oc1ccccc1O
CCC(C)CCCC(C)(C)O (stereo not given)
C=C(C)[C@@H]1CC[C@@H](C)C[C@@H]1O
CCCC(=O)C(C)=O
COC(=O)c1ccc(C)cc1
CCCC1CCC(=O)O1 (stereo not given)
CC(=O)OCC=Cc1ccccc1
CC1(CO)CN(c2ccccc2)NC1=O (stereo not given)
O=[N+]([O-])c1ccc(Nc2ccc(Nc3ccccc3)c(S(=O)(=O)O)c2)c([N+](=O)[O-])c1
C=C(C)C(=O)O[C@H]1C[C@@H]2CC[C@@]1(C)C2(C)C
CCCCCCCCCCCCCC(=O)O
CCCCNC(=O)NS(=O)(=O)c1ccc(C)cc1
CC(C)(C)c1cc(CCC(=O)NN)cc(C(C)(C)C)c1O
CCCC/C=C\CCCCCCCCCC=O
O=C(Nc1ccccc1)c1cc([N+](=O)[O-])ccc1Cl
O=C(Oc1ccccc1)c1ccc(O)cc1
CCCCCCCCC
O=C(O)c1cccc([N+](=O)[O-])c1
CCC/C=C/C=O
Cc1cccc(Nc2ccccc2C(=O)O)c1C
C=CC(=O)NCOCC(C)C
Clc1ccc2c(c1)C(N1CCNCC1)=Nc1ccccc1O2

Reference: PubChem BioAssay (EPA / NIEHS)
